# High-throughput results: PubChem, National Center for Advancing Translational Sciences (NCATS)
# HepG2 tox = qHTS for Inhibitors of TGF-b: Cytotox Counterscreen. HepG2 CAGA-GFP viability, ATP luminescence, 18 h. 410,000 compounds, 0.76% hits. AID 588856, 2011. Potency, µM (highest dose often 46.1 µM), for the others: top-dose activity change, negative = cytotoxicity, hits mostly cytotoxic
#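 HepG2 CAGA-GFP cells (1000/well, DMEM with 1% FBS) received compound, then TGF-beta at 500 pg/mL final, and were incubated 18 hours at 37 degrees C. Viability was read by CellTiter-Glo luminescence. Media-only wells were set as complete cell-killing and DMSO as no toxicity.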
# ATXN2 expr inh = Primary qHTS for Inhibitors of ATXN expression | 360,000 compounds, 0.72% hits | Potency, µM (titrated, usually from 57 µM), for the others: at the top dose activity change, negative = inhibition, usual class: inhibitors | HEK-293 ATXN2-luciferase reporter, luminescence, 24 h; note: % is set by controls: 0 for no effect and ±100 for the full control effect; nearly all actives have a fitted effect of over 55% in size
#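 ATXN2-luciferase reporter cells (luciferase flanked by upstream and downstream ATXN2 gene portions) were treated 24 h at 37 °C with compounds at up to 57 uM. SteadyGlo luminescence gave expression; GF-AFC fluorescence gave viability.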
# TDP1 cell noCPT = qHTS for Inhibitors of human tyrosyl-DNA phosphodiesterase 1 (TDP1): qHTS in cells in absence of CPT; 420,000 compounds, 15% hits; Potency, µM (highest dose often 46.2 µM), inactives show at the highest dose activity change, negative = growth inhibition, hits mostly inhibitors; DT40 Tdp1-/- hTDP1 cells, no CPT, ATP luminescence, 48 h; note: % is set by controls: 0 for no effect and ±100 for the full control effect; nearly all actives have a fitted effect of over 55% in size
#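 No-CPT arm: Tdp1-/-;hTDP1 DT40 cells (400/well) plus compounds, incubated ≥48 hr at 37 °C. Readout CellTiter-Glo luminescence.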
# TDP1 cell CPT = qHTS for Inhibitors of human tyrosyl-DNA phosphodiesterase 1 (TDP1): qHTS in cells in presence of CPT | chicken DT40 Tdp1-/-;hTDP1 cells + 20 nM CPT, ATP luminescence, 48 h | Potency, µM (series often up to 46.2 µM), inactives show top-dose activity change, negative = growth inhibition, most hits filed as inhibitors | 420,000 compounds, 12% hits; note: % is set by controls: 0 for no effect and ±100 for the full control effect; nearly all actives have a fitted effect of over 55% in size
#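 Cell growth measured by CellTiter-Glo luminescence after a minimum 48 h, 37 C compound exposure with 20 nM CPT in Tdp1-knockout DT40 cells stably expressing hTDP1, seeded 400/well; qHTS titration format.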
# TGFb SMAD3 inh = qHTS for Inhibitors of TGF-b; HepG2 CAGA-GFP TGF-b/SMAD3 reporter, GFP fluorescence, 18 h; TGF-beta stimulated, 500 pg/mL final; Potency, µM (series often up to 46.1 µM), without a hit: at the top dose activity, negative = inhibition, actives largely listed as inhibitors; 410,000 compounds, 1.2% hits; AID 588855, 2011; note: % is set by controls: 0 for no effect and ±100 for the full control effect; nearly all actives have a fitted effect of over 65% in size
#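 Smad-responsive CAGA-GFP expression was quantified in HEPG2 cells exposed to compounds and 500 pg/mL final TGF-beta for 18 h at 37 degrees C; unstimulated wells defined full inhibition.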
# ATXN viability = Viability Counterscreen for Primary qHTS for Inhibitors of ATXN expression | 400,000 compounds, 0.49% hits | S2 cells (HEK-293 line with an ATXN2-luciferase reporter) viability, CellTiter-Fluor protease fluorescence, 24 h | Potency, µM (highest dose often 56.7 µM), actives largely listed as cytotoxic; note: nearly all actives have a fitted effect of over 40% in size
# * = called active by the depositor; i = inactive; ? = inconclusive; · = no result shown. In the library only some 17% were active in any assay of this set; here they are far more common. Calls come from the whole dose curve; as a rule, active = well fitted curve in the direction sought with a large enough effect; inconclusive = small, poorly fitted or top-dose-only effect, or another doubt; inactive = no such curve, though single readings can be large; an effect the other way counts as inactive or inconclusive. Potency is the fitted concentration of half-maximal effect.
SMILES,HepG2 tox,ATXN2 expr inh,TDP1 cell noCPT,TDP1 cell CPT,TGFb SMAD3 inh,ATXN viability
c1ccc(C(c2ccccc2)c2noc(CN3CCN(C4CCCC4)CC3)n2)cc1,-58.6%,·,20.6µM*,?,0.4%,?
CC(C)C(=O)Nc1ncc(C(F)(F)F)cc1Cl,0.2%,2.8%,-4.2%,-8.8%,3.1%,i
C[C@H](NC(=O)c1[nH]cnc1C(=O)Nc1cccc(Cl)c1)c1ccccc1,-42.8%,-11.8%,16.4µM*,?,?,?
CNc1cncc(-c2ccc(F)cc2F)n1,7.8%,29.8%,-26.5%,-29.0%,24.4%,i
COc1ccc(NC(=O)CN(C)CC(=O)Nc2sc3c(c2C#N)CCC3)cc1,-12.8%,-12.3%,-14.2%,-24.0%,-0.5%,i
COC(=O)c1ccc(N2CCOCC2)c(NC(=O)Nc2cccc(OC)c2)c1,-10.0%,31.6µM*,-15.5%,-19.0%,-9.9%,?
CCOC(=O)N1CCC(n2c(=O)[nH]c3cc(Cl)ccc32)CC1,·,?,·,·,·,i
COC(=O)CSc1nnc(NC(=O)C2CC(=O)N(c3ccc(F)cc3)C2)s1 (stereo unspecified),4.2%,17.4%,9.7%,3.7%,-11.1%,i
CNC(=S)NN=C(C)CCCC(C)=NNC(=S)NC,-48.8%,10.6µM*,0.0206µM*,0.164µM*,4.47µM*,?
O=C(Cc1c(F)cccc1Cl)OCC(=O)c1ccc[nH]1,-1.7%,20.8%,-19.7%,-11.6%,0.0%,i
COCCNC(=O)c1onc(CSc2cc(C)cc(C)c2)c1C(=O)NCCOC,-1.1%,7.3%,-29.3%,-3.0%,-16.4%,i
Clc1ccc(CN2CCN(c3ncccn3)CC2)c(Cl)c1,-35.8%,-20.8%,2.3%,-4.4%,?,i
CCCCN(C)S(=O)(=O)c1cc(Br)cc2c1N(C(=O)C1CC1)CC2,-22.6%,-22.5%,3.66µM*,8.2µM*,3.1%,i
Cc1nc2ccc(S(=O)(=O)N(C)CC(=O)Nc3ccc(Br)c(C)c3)cc2s1,5.9%,·,16.4µM*,?,·,·
Cn1c(=O)c2c(-c3ccccc3)n3c(c2n(C)c1=O)C(c1cccc([N+](=O)[O-])c1)Nc1ccccc1-3 (stereo unspecified),-22.2%,-4.5%,?,13µM*,-16.1%,i
O=C(Nc1cccs1)Nc1cc(C(F)(F)F)ccc1Cl,-84.0%,·,16.4µM*,?,·,·
COc1cc(O)c2c(c1)C1OC1C[C@H](O)[C@H](O)C(=O)C=CC[C@H](C)OC2=O (stereo partly specified),·,6.85µM*,·,·,·,·
CCN(CC)c1ccc(C(=C2C=CC(=[N+](CC)CC)C=C2)c2ccc(S(=O)(=O)O)cc2S(=O)(=O)[O-])cc1,-50.0%,?,?,23.1µM*,-6.9%,?
COc1cccc(CNC(=O)CCNS(=O)(=O)c2ccc3c(c2)CCCC(=O)N3)c1,-16.5%,8.1%,·,·,-5.8%,i
CCN1CCN(Cc2c(O)ccc3oc(C)c(C(=O)Nc4ccc(OC)c(Cl)c4)c23)CC1,-35.2%,-33.9%,?,23.1µM*,-8.7%,?
Cn1c(=O)n(Cc2ccccc2)c(=O)c2c1nc1n2CCCN1Cc1ccccc1,43.0%,3.7%,?,?,-0.1%,i
COc1cc(/C=C(/NC(=O)c2ccccc2)C(=O)Nc2ccc(O)cc2)c([N+](=O)[O-])cc1OC,-13.1%,11.6%,11.8%,4.8%,-7.7%,i
CC1CN(c2ccc([N+](=O)[O-])c(NCCOc3ccccc3)c2)CC(C)N1 (stereo unspecified),-58.2%,?,?,?,?,?
